Consider 46 compounds from PubChem BioAssay AID504848 (National Center for Advancing Translational Sciences (NCATS), 2011).

About 1,400 (61%) of roughly 2,300 compounds were called active. Not shown: some 29% with an inconclusive outcome. So high a share suggests a set chosen from earlier hits. Some of the results follow. Unmarked numbers belong to inactive results. Calls come from the whole dose curve; as a rule, active = well fitted inhibition curve with a large enough effect; inconclusive = small, poorly fitted or top-dose-only effect, or effect the other way; inactive = no such curve, though single readings can be large or run the other way.
% is set by controls: 0 for no effect and ±100 for the full control effect; potency is the fitted concentration of half-maximal effect.

The nature of this assay: Confirmation screen for delayed death inhibitors of the malarial parasite plastid, 96 hour incubation. Note: nearly all actives have a fitted effect of over 60% in size. The note with it: P. falciparum luciferase growth in erythrocytes; series mostly up to 28.7 µM; activity change, negative = inhibition: at the top concentration. The source says: The goal of this screen is to discover new antimalarial compounds that act by inhibiting the development of the apicoplast in the malarial parasite Plasmodium falciparum. The biochemical processes that make this organelle essential for erythrocytic stage parasites are not well understood. However, antibiotics, such as azithromycin and tetracycline, which target the apicoplast translational machinery, have a potent antimalarial effect. […] We have developed a cell-based assay that measures parasite growth based on the expression of an integrated copy of a firefly luciferase reporter. To detect small molecules that cause this "delayed death phenotype, erythrocytes infected with the luciferase-expressing parasites were incubated with compounds for either one or two generations, corresponding to 48 and 96 hours, respectively. Compounds that inhibit parasite growth in the second generation, but not the first, should be enriched in antimalarials that target the apicoplast. Growth inhibition is detected by a decrease in luciferase activity. MLPCN Grant: R21 NS059500 Assay Provider: David Fidock and Eric Ekland, Columbia University Keywords: NIH Roadmap, MLPCN, MLI, MLSMR, qHTS, NCGC, qHTS, malaria, luciferase, viability
Four microliters of culture medium (RPMI 1640 with 0.5% w/v Albumax (GIBCO), 24 mM sodium bicarbonate and 10 ug/mL gentamycin) were dispensed by a Multi-drop Combi into white solid 1536-well plates (Grenier) and 23 nL compound was added by a pin tool. Four microliters of infected erythrocytes (2% hematocrit, 0.1% parasitemia final concentration) in culture medium were dispensed and the plates incubated for 96 hours at 37 C in 5% CO2. Two microliters of luciferase detection reagent was added and luminescence was detected by a ViewLux (PerkinElmer) reader
As for `COc1ccc(C2c3[nH]c4ccccc4c3CCN2Cc2ccoc2)c(F)c1` (stereo unspecified), the Potency is 12.6 µM (active).

On to `CCCCCCn1c(SCCC)nc2c1c(=O)[nH]c(=O)n2C`, for which the Potency was 14.1 µM (active).

In the case of `O=C(NC1CCN(Cc2ccccc2)CC1)C1CCN(c2nnc(-n3cccc3)s2)CC1`, the Potency was 5.01 µM (active).

Turning to `Cc1ccsc1/C=N/NC(=O)c1nnn(-c2nonc2N)c1-c1ccc2c(c1)OCO2`, the Potency was 0.891 µM (active).

As for `CCOC(=O)CCC(=O)Nc1ncnc2c1C(c1ccccc1)c1c(ccc3ccccc13)O2` (stereo unspecified), the Potency is 7.94 µM (active).

As to `COc1ccc2c(C)c(CCC(=O)NC3CC3)c(=O)oc2c1C`, the Potency is 3.55 µM (active).

As to `Cc1nn(C(C)C(=O)Nc2ccccc2Cl)c(=O)c2nn(-c3ccccc3)c(C)c12` (stereo unspecified), the Potency was 10 µM (active).

As for `CC(C)c1[nH]nc2c1C(C1C=CCCC1)C(C#N)=C(N)O2` (stereo unspecified), the Potency is 14.1 µM (active).

Regarding `Cn1c2ccccc2c(=O)c2ccc(C#Cc3ccc(N)cc3)cc21`, the Potency is 11.2 µM (active).

On to `O=[N+]([O-])c1cncc([N+](=O)[O-])c1Nc1cccc(O)c1`, for which the Potency was 12.6 µM (active).

With `OC(c1cc(C(F)(F)F)nc2c(C(F)(F)F)cccc12)C1CCCCN1` (stereo unspecified), the Potency is 0.0501 µM (active).

`CCOC(=O)c1c(C)sc2c1N(C(=O)CCl)c1cc(Cl)ccc1S2`: the Potency is 2 µM (active).

For `COc1ccc(NC(=O)[C@H](Cc2c[nH]c3ccccc23)NC(=O)[C@@H]2Cc3ccccc3CN2)cc1`, the Potency was 6.31 µM (active).

In the case of `COC(=O)/C(=C\c1cc(OC)c(OC)c(OC)c1)c1nc2ccccc2[nH]1`, the Potency was 11.2 µM (active).

As for `CC(C)c1ccc(/C=C2\SC(=S)N(CCC(=O)N3CCCCC3CCO)C2=O)cc1` (stereo unspecified), the Potency was 1.26 µM (active).

On to `CCN(CC)CCC[C@H](C)Nc1c2ccc(Cl)cc2nc2ccc(OC)cc12`, for which the Potency is 0.224 µM (active).

With `O=C(NC(=C(Cl)Cl)S(=O)(=O)c1ccc(Cl)cc1)c1ccccc1`, the “activity change, negative = inhibition” value is -22.7%.

Consider `COc1ccccc1-c1cc(C(=O)N/N=C/c2sccc2C)c2ccccc2n1`, for which the Potency is 3.55 µM (active).

For `O=S(=O)(CC(CN1CCCCC1)N1CCCCC1)c1ccccc1` (stereo unspecified), the Potency is 7.94 µM (active).

Regarding `CCOc1ccc(C2NC(=S)NC3=C2CCc2ccccc23)cc1` (stereo unspecified), the Potency is 14.1 µM (active).

In the case of `C/C(=N\NC(=S)Nc1cccc(C)c1)c1ccccc1`, the Potency was 11.2 µM (active).

As to `COCCn1c(SCc2csc(-c3ccccc3)n2)nc2ccccc21`, the Potency was 12.6 µM (active).

As for `COc1ccc(C#Cc2ccc3c(=O)c4ccccc4n(C)c3c2)cc1`, the Potency is 10 µM (active).

Turning to `Cc1ccc(C)c(-c2cc(C(=O)NNC(=S)NCC(C)C)c3ccccc3n2)c1`, the Potency was 11.2 µM (active).

As to `CCC1CCCCN1CCCNC(=O)c1ccc(CS(=O)(=O)c2ccc(Br)cc2)o1` (stereo unspecified), the Potency is 5.01 µM (active).

As to `CC(C)NC(=O)NC(=O)COC(=O)c1ccccc1Oc1ccccc1`, the “activity change, negative = inhibition” value is -19.1%.

For `Cc1c(O)ccc(C(=O)CN2CCN(Cc3ccc4c(c3)OCO4)CC2)c1O`, the Potency is 5.01 µM (active).

`Cc1ccc(S(=O)(=O)Nc2cccc3cccnc23)c([N+](=O)[O-])c1`: the Potency is 3.98 µM (active).

As for `CCC1CCCCN1CCCNC(=O)CNC(=O)c1nn(-c2ccc(OC)c(Cl)c2)c(=O)c2ccccc12` (stereo unspecified), the Potency is 6.31 µM (active).

Turning to `Nc1nonc1-n1nnc(C(=O)N/N=C/c2cccc(Cl)c2)c1-c1ccc2c(c1)OCO2`, the Potency was 0.0708 µM (active).

Consider `O=C(O)CCn1c(-c2ccccc2)cc2c1CCCC2=O`, for which the “activity change, negative = inhibition” value is -11.5%.

Regarding `O=C(Nc1ccccc1SCC1CSc2nc3ccccc3c(=O)n21)c1ccccc1` (stereo unspecified), the Potency was 12.6 µM (active).

With `O=C(O)c1ccc(/C=N/NC(=O)c2ccc3c(c2)OCCO3)cc1`, the “activity change, negative = inhibition” value is 24%.

On to `COc1cnc(-c2ccccn2)nc1Oc1ccc(C(C)(C)C)cc1`, for which the Potency was 2.51 µM (active).

As for `C/C(=N\NC(=O)c1cccc(S(=O)(=O)N2CCOCC2)c1)c1ccc(O)cc1`, the Potency was 1 µM (active).

For the compound `CCOc1ccccc1OCCC(=O)N1CCN(S(=O)(=O)c2ccccc2[N+](=O)[O-])CC1`, the Potency is 11.2 µM (active).

Regarding `COc1cc(/C=C/C(=O)Nc2cccnc2)cc(OC)c1OC`, the Potency is 11.2 µM (active).

Consider `CCOc1cc(/C=C2\CN(CC)C/C(=C\c3ccc(O)c(OCC)c3)C2=O)ccc1O`, for which the Potency is 3.16 µM (active).

For the compound `CCCN1CCN(CCCNC(=O)c2cc3c(s2)-c2c(C)cccc2OC3)CC1`, the Potency is 12.6 µM (active).

Regarding `COc1ccc(OC)c(C2=CC(=O)C[C@H](c3ccc4c(c3)OCO4)C2)c1`, the Potency was 12.6 µM (active).

As to `CC/C(=N\OC(=O)c1ccc(OC(C)C)cc1)c1ccc(C)cc1`, the Potency is 11.2 µM (active).

As to `CCc1nnc(NC(=O)CSc2nc3cccnc3n2C2CCCCC2)s1`, the “activity change, negative = inhibition” value was -93.7%.

Regarding `COc1ccc(NC(=O)NC2CCCc3ccccc32)c(OC)c1` (stereo unspecified), the Potency was 6.31 µM (active).

With `Cc1ccc(CN2CCC(CNS(=O)(=O)c3ccc(-c4ccc(=O)[nH]n4)s3)CC2)cc1`, the Potency is 5.01 µM (active).

With `CSc1c(CC(=O)Nc2ccccc2)n(C)c2ccccc12`, the Potency is 8.91 µM (active).

Regarding `COc1ccc(/C=C/C(=O)c2ccc(C(=O)/C=C/c3ccc(OC)c(OC)c3)cc2)cc1OC`, the “activity change, negative = inhibition” value is -104%.
